# GLS inh = glutaminase GLS (human) inhibition; O94925; GLS enzymatic activity, qHTS titration; Potency, µM (top dose mostly 45.5 µM), without a hit: at the highest dose activity change, negative = inhibition, actives largely listed as inhibitors; hit rate 0.21% among 410,000; also: potency is read from the fitted curve at half-maximal effect; % is scaled to controls: 0 for no effect and ±100 for the full control effect
#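 Two-point fluorescence kinetic (t0, 30 min RT) for hKGA; glutamate detected via glutamate oxidase–HRP–Amplex Red. Substrate: 1 mM L-glutamine solution; buffer 45 mM KH2PO4, pH 8.2.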
# PINK1 expr mod = PINK1 expression modulation; PINK1 immunofluorescence, high-content cytometry, 24 h; hit rate 0.2% among 410,000; Potency, µM (titrated, usually from 76.6 µM), for inactives: at the highest dose activation (PINK1 increase), hits mostly activators; AID 624263; active = well fitted activation curve with a large enough effect; inconclusive = small, poorly fitted or top-dose-only effect; cell line not stated here; also: potency is read from the fitted curve at half-maximal effect; % of control where 0% means no effect; nearly all actives have a fitted effect of over 65% in size
#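 Stable cell line treated 24 h with compounds at 5 concentrations (CCCP controls), then fixed and immunostained for PINK1 plus nuclear and cell stains; PINK1 immunofluorescence quantified by laser-scanning microplate cytometry.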
# PI4K2A block = PI4K2A (human) kinase inhibition | hit rate 0.13% among 420,000 | purified PI4K2A, ADP-Glo luminescence, 1 h; hits give low values | activity change, negative = inhibition, % at 76.9 µM; in the data active = activity change below about -50%; inconclusive = mostly about -30% to -49%;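 also: -100% = wells without enzyme as full effect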
#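 Compounds are screened against recombinant PI4K2A using PI as substrate and ATP, the latter dispensed at 300 microM. Reactions run one hour at ambient temperature before ADP-Glo detection; full inhibition defined by wells lacking enzyme.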
# Tb PGK inh = inhibitors of T. brucei phosphoglycerate kinase | Potency, µM (doses to about 57.5 µM), inactives show at the top dose activity change, negative = inhibition, actives largely listed as inhibitors | hit rate 0.043% among 380,000 | P07378 | PGK/GAPDH coupled, Kinase-Glo luminescence, 60 min; also: potency is read from the fitted curve at half-maximal effect; % is scaled to controls: 0 for no effect and ±100 for the full control effect; nearly all actives have a fitted effect of over 60% in size
# Target sequence (P07378 whole entry, looked up): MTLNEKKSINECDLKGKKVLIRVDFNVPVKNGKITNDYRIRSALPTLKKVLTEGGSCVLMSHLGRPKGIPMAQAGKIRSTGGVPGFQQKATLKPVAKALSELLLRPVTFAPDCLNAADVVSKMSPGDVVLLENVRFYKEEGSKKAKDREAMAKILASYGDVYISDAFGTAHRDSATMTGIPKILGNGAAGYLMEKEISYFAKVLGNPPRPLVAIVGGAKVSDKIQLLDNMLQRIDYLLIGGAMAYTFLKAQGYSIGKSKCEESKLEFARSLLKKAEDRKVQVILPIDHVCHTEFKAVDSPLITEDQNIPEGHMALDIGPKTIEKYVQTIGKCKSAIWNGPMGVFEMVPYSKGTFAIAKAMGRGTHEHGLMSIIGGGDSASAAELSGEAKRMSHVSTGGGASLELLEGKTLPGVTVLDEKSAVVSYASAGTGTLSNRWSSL
#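 Luminescent ATP detection (Kinase-Glo Plus) follows a 60-minute room-temperature incubation, with wells lacking PGK as controls. Buffer: 100 mM TEA (pH 7.6), 5 mM MgCl2, 0.01% Tween-20. Coupling enzyme GAPDH (100 nM final) supplies unstable 1,3-BPG in-well.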
# CCT modulator = cytosolic chaperonin activity modulation; activity change, % (concentration not given with the values), hits read low; AID 651819; purified chaperonin ATPase assay, HTRF ADP detection, 30 min; hit rate 0.3% among 360,000; in the data active = activity change below about -30%; also: % is scaled to controls: 0 for no effect and ±100 for the full control effect
#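 TRiC (40 or 20 nM final, by batch activity) in 30 mM Tris pH 7.4, 100 mM KCl, 5 mM MgCl2, 1 mM DTT was treated with compound at 76 uM single dose, then 10 uM ATP, 30 min at 37 °C. ADP was read by HTRF Transcreener.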
# * = called active by the depositor; i = inactive; u = inconclusive; x = not tested or not shown; ! = repeats disagree; [ ] = dose if it differs, or a comment. Most compounds without a hit are left out; they make up all but 0.78% or so of the library. Unless noted, calls follow the shape of the dose curve; as a rule, active = well fitted curve in the direction sought with a large enough effect; inconclusive = small, poorly fitted or top-dose-only effect, or another doubt; inactive = no such curve, though single readings can be large; an effect the other way counts as inactive or inconclusive.
SMILES,GLS inh,PINK1 expr mod,PI4K2A block,Tb PGK inh,CCT modulator
O=C(Nc1nnc(SCC(=O)N2CCCCC2)s1)C1CCCCC1,6%,-1%,7,-3%,-60*
Cc1cccc(CN2CCN(C(c3ccccc3)c3ccc(Cl)cc3)CC2)c1 (centres undefined),2%,35µM*,-5,i,-1
Cc1cc(C)nc(NN2C(=O)/C(=C/c3ccccc3)SC2=S)n1,-8%,10µM*,8,-10%,2
COCC(=O)Nc1cc(C(=O)N2CCCC(C(C)=O)C2)cc2nc(-c3ccccc3)n(C)c12 (centres undefined),x,0%,x,x,x
O=C(CCNC(=O)C1CCN(S(=O)(=O)c2ccccc2)CC1)NCc1ccc(Cl)cc1Cl,-8%,0%,-3,-4%,-25
CC(C)(O)C#Cc1ccc(CN2CCc3nnc(CNC(=O)c4cccc(F)c4)n3CC2)cc1,x,0%,x,x,x
CC(C)N(C(=O)[C@H]1C[C@H](CC(=O)NCC23CC4CC(CC(C4)C2)C3)C(=O)N2CCc3c([nH]c4ccc(Cl)cc34)[C@]12C)C(C)C,-11%,35µM*,-1,-6%,-1
CCc1oc2c(C)c(O)ccc2c(=O)c1-c1ccc2ccccc2n1,4%,10%[38.3 µM],-52*,-1%,0
Cc1ccc(CNc2nc(CN3CCSCC3)nc3ccccc23)o1,x,0%,x,x,x
Cc1ccc(NCc2ccc(O)c3ncccc23)cc1,30%,-1%,-1,-10%,0
CCC1C(=O)NCCN1Cc1ccc2c(c1)CN(Cc1ccc(OC)cc1OC)CCO2 (centres undefined),x,1%,x,x,x
Cc1cc(C)cc(CN2CCOc3ccc(CN4CCC(O)(c5cccnc5)CC4)cc3C2)c1,x,-1%,x,x,x
COc1ccc([C@@H]2CC=C(C(=O)O)[C@H](c3ccccc3)N2S(=O)(=O)c2ccccc2C)cc1,40%,2%,-2,i,-49*
CC(C)C1=CC2=CC[C@@H]3[C@](C)(CCC[C@@]3(C)C(=O)O)[C@H]2CC1,14µM*,x,x,x,x
CCCn1c(N)c(N2CCCCC2)c(=O)n(CC(=O)Nc2ccc(C(C)=O)cc2)c1=O,4.5µM*,0%,-1,i,1
COC(=O)c1cc(Cl)ccc1NS(=O)(=O)C(F)(F)F,x,x,0,x,x
CC(=O)NN1C(=O)/C(=C\c2ccccc2)SC1=S,-1%,3%,-5,-6%,1
O=C(O)c1cc(=O)c2c3nc4ccccc4oc-3cc(=O)c2[nH]1,28µM*,0%,x,x,x
COc1ccccc1-c1c(C)oc2c(CN3CCN(CCO)CC3)c(O)ccc2c1=O,40%,-3%,-5,-8%,-52*
COCc1c(C(=O)N2CCN(c3ccccc3O)CC2)cnn1-c1nccc(-c2cccs2)n1,x,1%,x,x,x
C=CCNc1nc(NCC=C)nc(N2CCN(C(c3ccc(F)cc3)c3ccc(F)cc3)CC2)n1,x,x,0,x,x
CC(=O)Nc1ccc2c(=O)n(-c3ccccc3)sc2c1,6.3µM*,0%,-7,-6%,-2
O=C(Cc1ccccc1[N+](=O)[O-])Nc1nccs1,-1%,-3%,5,-4%,-33*
CN(N=Cc1ccccc1)C(=S)Nc1ccccc1,16µM*,0%,-6,-9%,1
CC1(C)CC(=O)C2=C(C1)N1C(=C(C#N)C2c2ccc(Cl)cc2)N=C(N)c2ccccc21 (centres undefined),0%,5%,-2,-6%,-36*
SMILES,GLS inh,PINK1 expr mod,PI4K2A block,Tb PGK inh,CCT modulator
COc1cc(Br)cc(C=Nc2cccc(C(F)(F)F)c2)c1O,-8%,-2%,-11,-2%,-31*
CC(C)(C)c1cc(C=O)cc(C(C)(C)C)c1O,x,x,1,x,x
COc1ccc(OC)c(-c2cc(C(=O)Nc3c(C)nn(Cc4ccccc4)c3C)no2)c1,-7%,7%[38.3 µM],-54*,2%,0
COc1ccc(N2C(=O)CC(NNC(=O)c3cccnc3)C2=O)cc1 (centres undefined),24%,-1%,6,-5%,-43*
Cc1c(C(=O)NC2CCCCCC2)sc2ncnc(NCC3CCCO3)c12 (centres undefined),x,3%,x,x,x
CC(=O)Nc1ccc(C2=NNC(=Nc3cccc(S(=O)(=O)N(C)C)c3)SC2)cc1,19%,u,-28,x,3
Cc1cc(N/N=C/c2ccc(O)cc2)nc(NS(=O)(=O)c2ccccc2)n1,13µM*,8%,-7,25µM*,1
CC1(C)CC[C@]2(C(=O)O[C@@H]3OC(CO)[C@@H](O)[C@H](O)[C@H]3O)CC[C@]3(C)C(=CCC4[C@@]5(C)CC[C@H](O[C@@H]6OC(C(=O)O)[C@@H](O)[C@H](O)[C@H]6O)C(C)(C)C5CC[C@]43C)[C@@H]2C1 (some centres undefined),u,7%,-3,-5%,-2
Cc1ccc2nc(-c3ccncc3)c(NC3CCCC3)n2c1,13%,-1%,-5,1%,3
COc1ccc(S(=O)(=O)c2c(C)c(NS(=O)(=O)c3ccccc3)cc(C)c2O)cc1,3.2µM*!,-1%,4,13%,0
CN1/C(=C\C=C2/C(=O)Oc3ccccc3C2=O)C(C)(C)c2ccccc21,-21%,13µM*,-1,-4%,-2
COc1ccc(/C=C2/C(=O)N(c3ccccc3)N=C2C)cc1OC,8%,10%,-30,-10%,-1
Cc1cccc(C)c1NC(=O)c1c(C)oc2c1C1=NCCN1C=N2,-5%,3%,0,-2%,x
C(=Nc1ccc(N2CCOCC2)cc1)c1c[nH]c2ccccc12,11µM*,-2%,-25,8%,-2
Cc1ccc(C(=O)[C@H](C)CN2CCCCC2)cc1,3%,x,x,x,x
COc1ccc(C(=O)O/N=C(\N)c2ccc(Br)cc2)cc1,-3%,3%,-3,i,3
COc1cccc(/C=C2/NC(=O)N(CC(=O)Nc3ccc(C)cc3)C2=O)c1OCc1cccc(C(=O)O)c1,u,5%,-9,-18%,0
O=S(=O)(NCC1CCN(c2ccc(S(=O)(=O)N3CCOCC3)cc2)CC1)c1ccccc1,2%,0%,-4,0%,-2
Cn1cnnc1Sc1ccc(CN2CCOc3ccc(C4=Cc5ccccc5C4)cc3C2)o1,x,1%,x,x,x
O=C(Nc1ccc2nc(-c3ccco3)c(-c3ccco3)nc2c1)N1CCCCCC1,u,u,-51*,-19%,-1
O=C(Nc1ccc(Cl)c(Cl)c1)c1ccccc1,-14%,7%,4,-8%,-50*
Fc1ccc(C2=Nc3cccc4cccc(c34)N2)cc1,9%,-1%,-5,-9%,-3
O=c1nccc(N/N=C/c2ccccc2O)[nH]1,9%,0%,-53*,-29%,0
CCOC(=O)CCc1c(C)nc2c(c(C)nn2-c2ccccc2)c1C,3%,0%,3,0%,-1
O=C(c1ccco1)N1CCN(Cc2ccc(Cl)cc2)CC1,-2%,-1%,-65*,-3%,3
